Source: PubChem BioAssay (EPA / NIEHS)
Results filed as inconclusive are left out. Activity calls are given as the source filed them. The calls were made as follows: active = hit-call score of the fitted dose curve at least 0.9, where 1 is the maximum; inconclusive = response in the unintended direction; inactive = score below 0.9.

System: not listed separately
Test: NVS_IC_rCaDHPRCh_L: NovaScreen (NVS) Ion Channel Assay for rat Calcium Channel, Type L, Dihydropyridine Site (CaDHPRCh_L) (AID 2283320)
Procedure, shortened: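 Radioligand binding to dihydropyridine site on rat cortical membranes, filter-based scintillation counting, 1 h after dosing. Screened in duplicate at 25 uM; actives rerun in concentration-response up to 50 uM. Loss of signal versus DMSO baseline.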

SMILES	AC50
CSc1ccc(Oc2ccc(S(N)(=O)=O)cc2CN(C)C)cc1C	8.08 µM (active)
CN(C)C(=O)NC1(c2ccccc2)CCN(CC[C@@]2(c3ccc(F)c(F)c3)CN(C(=O)c3ccccc3)CCO2)CC1	3.38 µM (active)
COC(=O)[C@H]1[C@H]2C[C@@H]3c4[nH]c5cc(OC)ccc5c4CCN3C[C@H]2C[C@@H](OC(=O)c2cc(OC)c(OC)c(OC)c2)[C@@H]1OC	11.6 µM (active)
CN(C)C(=O)NC1(c2ccccc2)CCN(CCC[C@]2(c3ccc(Cl)c(Cl)c3)CCCN(C(=O)c3ccccc3)C2)CC1	0.988 µM (active)

Molecular target: Sodium channel protein type 1 subunit alpha (Rattus norvegicus) (UniProt P04774)
Test: NVS_IC_rNaCh_site2: NovaScreen (NVS) Ion Channel Assay for rat Sodium Channel, Site 2 (NaCh) (AID 2283322);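 also: hit means loss of radioligand binding signal relative to DMSO so AC50 marks displacement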
Procedure, shortened: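 Membranes: rat forebrain. Format: competitive radioligand displacement, filter separation, scintillation readout, 1 h exposure. Primary screen in duplicate at 25 uM; actives retested in concentration series.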

SMILES	AC50	outcome
CCN(CC)CCOc1ccc(C(=C(Cl)c2ccccc2)c2ccccc2)cc1	1.99 µM (active)	
CSc1ccc(Oc2ccc(S(N)(=O)=O)cc2CN(C)C)cc1C	13.5 µM (active)	
CN(C)C(=O)NC1(c2ccccc2)CCN(CC[C@@]2(c3ccc(F)c(F)c3)CN(C(=O)c3ccccc3)CCO2)CC1	6.43 µM (active)	
CN(C)CCCN1c2ccccc2Sc2ccc(Cl)cc21	1.96 µM (active)	
NC(=Nc1ccccc1)Nc1ccccc1		inactive
O=C(N[C@@H](c1ccccc1)[C@@H]1CCCCN1)c1cccc(C(F)(F)F)c1Cl	1.27 µM (active)	
COC(=O)[C@H]1[C@H]2C[C@@H]3c4[nH]c5cc(OC)ccc5c4CCN3C[C@H]2C[C@@H](OC(=O)c2cc(OC)c(OC)c(OC)c2)[C@@H]1OC	5.49 µM (active)	
CCc1nc(N)nc(N)c1-c1ccc(Cl)cc1	3.65 µM (active)	
CCCCCCCCCC[N+](C)(C)[O-]	19.1 µM (active)	
COc1ccc(OC(F)(F)F)cc1CN[C@H]1CCCN[C@H]1c1ccccc1	0.623 µM (active)	
CN(C)C(=O)NC1(c2ccccc2)CCN(CCC[C@]2(c3ccc(Cl)c(Cl)c3)CCCN(C(=O)c3ccccc3)C2)CC1	0.327 µM (active)	
Cc1cc(SC2=C(O)C[C@@](CCc3ccc(N)cc3)(C(C)C)OC2=O)c(C(C)(C)C)cc1CO		inactive

Molecular target: human Serotonin, 5-Hydroxytryptamine Receptor 3 (5HT3), HTR3A (gene 3359) (UniProt P46098)
Sequence (P46098 whole entry, looked up): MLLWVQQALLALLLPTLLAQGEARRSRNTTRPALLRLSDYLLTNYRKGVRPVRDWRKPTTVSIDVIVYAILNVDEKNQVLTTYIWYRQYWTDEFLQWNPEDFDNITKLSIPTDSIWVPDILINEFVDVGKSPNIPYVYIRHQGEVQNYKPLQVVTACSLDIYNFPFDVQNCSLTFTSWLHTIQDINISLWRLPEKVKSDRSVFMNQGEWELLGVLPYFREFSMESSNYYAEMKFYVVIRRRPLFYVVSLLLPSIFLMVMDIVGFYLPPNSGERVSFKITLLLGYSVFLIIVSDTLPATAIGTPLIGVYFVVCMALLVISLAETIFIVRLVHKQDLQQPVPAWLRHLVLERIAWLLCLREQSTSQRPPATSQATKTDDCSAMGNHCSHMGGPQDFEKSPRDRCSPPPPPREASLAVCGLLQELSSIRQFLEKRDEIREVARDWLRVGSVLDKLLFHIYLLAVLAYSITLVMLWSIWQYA
Test: NVS_LGIC_h5HT3: NovaScreen (NVS) Ligand-Gated Ion Channel Assay for human Serotonin, 5-Hydroxytryptamine Receptor 3 (5HT3) (AID 2283325)
Procedure, shortened: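 Radioligand displacement binding to human 5-HT3 from HEK293 membranes, read by filter-based scintillation counting after 1 h. Screen at 25 uM in duplicate; chemicals passing threshold were retested in concentration-response up to 50 uM.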

SMILES	outcome	AC50
CSc1ccc(Oc2ccc(S(N)(=O)=O)cc2CN(C)C)cc1C	inactive	
CN(C)CCCN1c2ccccc2Sc2ccc(Cl)cc21		25 µM (active)
Cc1cc(SC2=C(O)C[C@@](CCc3ccc(N)cc3)(C(C)C)OC2=O)c(C(C)(C)C)cc1CO	inactive	

Molecular target: rat Gamma-Aminobutyric Acid Type A Receptor, Non-Selective (GABAR-NonSelective), Gabra1 (gene 29705) (UniProt P62813)
Sequence (P62813 whole entry, looked up): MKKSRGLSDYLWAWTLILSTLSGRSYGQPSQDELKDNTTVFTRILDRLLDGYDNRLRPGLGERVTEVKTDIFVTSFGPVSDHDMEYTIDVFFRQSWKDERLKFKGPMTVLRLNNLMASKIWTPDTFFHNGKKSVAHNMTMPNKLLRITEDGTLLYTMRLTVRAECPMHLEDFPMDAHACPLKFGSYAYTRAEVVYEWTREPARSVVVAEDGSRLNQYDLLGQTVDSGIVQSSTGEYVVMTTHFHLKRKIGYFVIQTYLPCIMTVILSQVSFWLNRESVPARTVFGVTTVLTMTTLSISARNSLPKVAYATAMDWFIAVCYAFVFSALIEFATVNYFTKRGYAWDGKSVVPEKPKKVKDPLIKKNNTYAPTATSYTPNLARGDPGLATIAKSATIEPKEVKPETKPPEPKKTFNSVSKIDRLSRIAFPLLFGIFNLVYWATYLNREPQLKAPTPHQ
Test: NVS_LGIC_rGABAR_NonSelective: NovaScreen (NVS) Ligand-Gated Ion Channel Assay for rat Gamma-Aminobutyric Acid Type A Receptor, Non-Selective (GABAR-NonSelective) (AID 2283326)
Procedure, shortened: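 Radioligand displacement on rat whole-brain extract, 1 h, filter scintillation readout; signal loss fitted versus DMSO. Primary screen in duplicate at 25 uM; hits (e.g. ≥30% inhibition) retested in concentration-response up to 50 uM.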

SMILES	AC50
CSc1ccc(Oc2ccc(S(N)(=O)=O)cc2CN(C)C)cc1C	10.3 µM (active)
CCc1nc(N)nc(N)c1-c1ccc(Cl)cc1	0.0648 µM (active)
COc1ccc(OC(F)(F)F)cc1CN[C@H]1CCCN[C@H]1c1ccccc1	2 µM (active)
